From PubChem BioAssay come the findings set out here.

The subject of test [1] is Plasmodium falciparum Sir2 (PF13_0152, Sir2A). In words: pfSir2 binders on small-molecule microarrays, primary screen, biochemical, small-molecule microarray, 635 nm fluorescence (AID 1098).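 Note: score merges spot fluorescence intensity with its signal-to-noise ratio.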 As to conditions: small-molecule microarray binding, fluorescence 635 nm; higher = more signal.
A short description of test [2]: small-molecule microarray binders of probe aDKK1, primary screen, biochemical, biotinylated probe, 635/667 nm fluorescence (AID 1099).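 Note: score merges 667nm spot fluorescence with signal to noise across triplicate slides; reference of the scale not given here.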 To be noted: higher = more signal.
Test [3] can be described thus: small-molecule microarray binders of probe aCHRDL2, primary screen, biochemical, biotinylated probe, 635/667 nm fluorescence (AID 1100). As to conditions: higher = more signal.
Test [4] can be described thus: splicing luciferase reporter signal modulators, primary screen, spliceosome inhibition project, cell-based, HEK293, splice +/- reporter (AID 1101).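 Note: HEK293 cells carrying a splicing-competent luciferase reporter gene; test concentration not given here.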 To be noted: luminescence, 24 h, higher = more signal, called active from +8 up or from −8 down. In general terms: Reporter assays use an easily measured gene product as a stand-in for the process of interest.
The target in test [5] is Fibroblast growth factor 10 (Homo sapiens) (UniProt O15520). In words: FGF10 binders on small-molecule microarrays, primary screen, biochemical, small-molecule microarray, 635 nm fluorescence (AID 1102). To be noted: FGF10 binding, fluorescence 635 nm, higher = more signal.
Chain of Fibroblast growth factor 10 (Homo sapiens) (O15520 whole entry, looked up): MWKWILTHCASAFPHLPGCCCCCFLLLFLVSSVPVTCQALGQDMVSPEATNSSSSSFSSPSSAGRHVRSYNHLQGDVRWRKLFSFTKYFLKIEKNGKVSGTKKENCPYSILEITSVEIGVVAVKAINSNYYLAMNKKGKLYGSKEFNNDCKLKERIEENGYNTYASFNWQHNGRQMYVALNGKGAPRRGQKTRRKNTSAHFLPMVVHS
Test [6] relates to glycogen synthase kinase-3 (GSK3A per assay name; protocol says GSK3B). In words: GSK3 binders on small-molecule microarrays, primary screen, biochemical, small-molecule microarray, 635 nm fluorescence, GSK3A (AID 1103). Note: the record names both GSK3A and GSK3B. As to conditions: small-molecule microarray binding, fluorescence 635 nm; higher = more signal.
For test [7], the target named is Epidermal growth factor receptor (Homo sapiens) (UniProt P00533). In words: EGFR binders on small-molecule microarrays, primary screen, biochemical, small-molecule microarray, 635 nm fluorescence (AID 1104).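 Note: score merges 667 nm emission intensity with spot signal to noise over triplicate slides.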 To be noted: EGFR binding, higher = more signal.
Chain of Epidermal growth factor receptor (Homo sapiens) (P00533 whole entry, looked up): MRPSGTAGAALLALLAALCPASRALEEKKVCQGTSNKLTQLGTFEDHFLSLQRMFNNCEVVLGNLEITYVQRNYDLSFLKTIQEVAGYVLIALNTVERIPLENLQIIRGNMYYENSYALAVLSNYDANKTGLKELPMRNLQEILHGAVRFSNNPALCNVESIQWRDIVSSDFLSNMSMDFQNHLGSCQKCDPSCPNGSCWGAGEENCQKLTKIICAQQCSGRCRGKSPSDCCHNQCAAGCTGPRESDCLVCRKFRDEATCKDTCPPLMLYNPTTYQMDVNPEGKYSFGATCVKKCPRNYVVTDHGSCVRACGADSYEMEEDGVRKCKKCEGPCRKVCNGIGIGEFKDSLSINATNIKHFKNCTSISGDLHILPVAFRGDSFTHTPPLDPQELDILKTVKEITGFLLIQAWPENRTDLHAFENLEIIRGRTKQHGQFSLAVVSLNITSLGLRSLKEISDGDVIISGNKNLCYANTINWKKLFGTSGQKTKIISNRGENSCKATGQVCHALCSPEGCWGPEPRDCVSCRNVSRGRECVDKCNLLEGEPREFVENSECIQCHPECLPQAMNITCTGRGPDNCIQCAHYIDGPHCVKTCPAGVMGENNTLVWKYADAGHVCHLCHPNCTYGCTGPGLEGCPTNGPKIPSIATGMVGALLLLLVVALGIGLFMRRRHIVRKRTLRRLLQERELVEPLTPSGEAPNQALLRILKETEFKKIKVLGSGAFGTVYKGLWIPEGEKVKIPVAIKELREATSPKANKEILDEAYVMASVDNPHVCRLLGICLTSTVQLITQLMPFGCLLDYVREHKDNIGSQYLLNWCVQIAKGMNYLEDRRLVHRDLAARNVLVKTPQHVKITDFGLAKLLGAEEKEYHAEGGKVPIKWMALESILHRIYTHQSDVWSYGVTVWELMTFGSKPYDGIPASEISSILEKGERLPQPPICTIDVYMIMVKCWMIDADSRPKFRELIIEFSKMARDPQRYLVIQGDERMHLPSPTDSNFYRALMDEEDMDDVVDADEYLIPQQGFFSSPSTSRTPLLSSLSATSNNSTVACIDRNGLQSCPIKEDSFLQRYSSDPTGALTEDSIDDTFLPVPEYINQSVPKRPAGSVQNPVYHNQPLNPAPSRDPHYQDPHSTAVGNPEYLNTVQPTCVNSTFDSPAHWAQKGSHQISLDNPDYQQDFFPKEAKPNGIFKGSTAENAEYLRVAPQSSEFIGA
Test [8] addresses Follistatin-related protein 3 (Homo sapiens) (UniProt O95633). In words: FSTL3 binders on small-molecule microarrays, primary screen, biochemical, small-molecule microarray, 635 nm fluorescence (AID 1105).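 Note: score merges emission near 667 nm and signal to noise per printed spot across three slides.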 To be noted: FSTL3 binding, higher = more signal.
For test [9], the target named is Dickkopf-related protein 1 (Homo sapiens) (UniProt O94907). In words: DKK1 binders on small-molecule microarrays, primary screen, biochemical, small-molecule microarray, 635 nm fluorescence scan (AID 1106).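 Note: score merges emission near 667 nm with signal to noise over three replicate slides.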 As to conditions: DKK1 binding, higher = more signal.
Chain of Dickkopf-related protein 1 (Homo sapiens) (O94907 whole entry, looked up): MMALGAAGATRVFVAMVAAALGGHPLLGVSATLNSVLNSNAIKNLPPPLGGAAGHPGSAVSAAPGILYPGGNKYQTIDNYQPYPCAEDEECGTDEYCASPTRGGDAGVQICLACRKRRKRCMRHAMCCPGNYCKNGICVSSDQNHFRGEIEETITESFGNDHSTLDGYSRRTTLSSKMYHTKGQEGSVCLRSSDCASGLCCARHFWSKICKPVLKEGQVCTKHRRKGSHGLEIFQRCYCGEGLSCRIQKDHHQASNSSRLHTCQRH
Test [10] has as its system Inhibin beta A chain (activin A). In words: INHBA (activin A) binders on microarrays, primary screen, biochemical, small-molecule microarray, 635 nm fluorescence scan (AID 1107).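 Note: mouse activin A protein probed at 4.33 µg/mL on printed slides; score merges bound-protein fluorescence near 667 nm with spot signal-to-noise.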 As to conditions: small-molecule microarray binding, higher = more signal.

Activity calls are given as the source filed them.

Chain of Follistatin-related protein 3 (Homo sapiens) (O95633 whole entry, looked up): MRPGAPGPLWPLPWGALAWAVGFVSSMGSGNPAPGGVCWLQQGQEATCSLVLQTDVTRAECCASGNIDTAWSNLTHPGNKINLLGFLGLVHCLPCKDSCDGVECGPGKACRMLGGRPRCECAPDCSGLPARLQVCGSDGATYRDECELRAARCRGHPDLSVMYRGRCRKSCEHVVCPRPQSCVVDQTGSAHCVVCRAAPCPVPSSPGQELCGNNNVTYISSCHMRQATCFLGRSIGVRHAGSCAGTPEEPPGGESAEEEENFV

With `CN(C)CCCCCCNC(=O)[C@@H]1C[C@@H]2C(=O)NCC(=O)N2[C@@H]1c1cccc(OCCO)c1`, the composite z-score in test [1] is 1.39; in test [2], 0.156; in test [3], -0.0688; in test [5], 1.34; in test [6], 1.36; in [7], 0.654. For the same compound, the results for the composite z-score in [8], in [9] and in test [10] were 1.48, 1.28 and 0.433, respectively. Moreover, the z-score in [4] was 0.0236 (inactive).

As for `CN(C)CCCC[C@@H]1NC(=O)[C@H]2C[C@@H](C(=O)NCCCCCNC(=O)CS)[C@@H](c3ccc(O)cc3)N2C1=O`, the composite z-score in [1] is 0.133; in test [2], 0.0417; in [3] it was 0.308; in [5], -1.2; in test [6], -0.53; in [7], -0.483. Further, the results for the composite z-score in test [8], in test [9] and in test [10] were -1.39, -0.653 and 0.0182, respectively. In addition, in test [4], the z-score was 1.1 (inactive).

Regarding `C=C[C@H](C)[C@H](O)c1ccc(OCCO)cc1`, the composite z-score was 0.771 in test [1]; -0.564 in test [2]; 0.883 in [3]; -0.772 in test [5]; -1.21 in test [6]; -1.58 in test [7]. Also, the composite z-score is -0.607 in test [8], -1.97 in test [9] and -2.79 in test [10]. For the same compound, in test [4], the z-score is -0.961 (inactive).

As for `CC1CC/C=C\[C@H]2OC34C=CCN(Cn5nnc6ccccc65)C(=O)[C@H]3N(CCCO)C(=O)[C@@H]4C2C(=O)O1` (stereo not given in full), the composite z-score is 1.14 in test [1]; -0.12 in test [2]; 0.763 in test [3]; -1.04 in test [5]; -1.31 in [6]; -0.991 in test [7]. The composite z-score is -0.97 in [8], -1.6 in test [9] and 0.767 in test [10]. For the same compound, the z-score in test [4] is -0.538 (inactive).

Take `C=CCC(OC(C)=O)[C@@H]1[C@@H](N(Cc2ccc(-c3cccc(C(F)(F)F)c3)o2)C(=O)c2ccc(C)cc2)c2cc(OCCCO)ccc2N1C(=O)c1ccc2ccccc2n1` (stereo not given in full): the composite z-score was 0.273 in test [1]; -0.164 in test [2]; 0.253 in test [3]; 0.453 in test [5]; -0.124 in [6]; -0.0487 in test [7]. Moreover, the results for the composite z-score in [8], in test [9] and in [10] were 0.483, 0.381 and 1.4, respectively. Also, the z-score in test [4] was 0.168 (inactive).

As to `COC(=O)[C@@]1(Cc2ccc(F)cc2)[C@H]2c3cc(C(=O)N4CCCC4)n(CCc4ccc(OC)c(Br)c4)c3C[C@H]2CN1C(=O)c1ccccc1`, the composite z-score in test [1] is 0.972; in test [2], 1.55; in test [3] it was 1.52; in test [5] it was 0.68; in [6], 1.33; in [7], -0.0295. Also, the composite z-score in [8] was 1.22; in [9], -0.813; in [10], 0.475. Also, the z-score in [4] was -2.23 (inactive).

With `C=CCOC(=O)[C@H]1[C@@H]2C(=O)O[C@@H](c3ccccc3)[C@@H](c3ccccc3)N2[C@@H](c2ccc(OCCOC(=O)[C@@H]3C[C@@H]4C(=O)NCC(=O)N4[C@@H]3c3ccc(O)cc3)cc2)[C@]12C(=O)Nc1ccc(I)cc12`, the composite z-score in test [1] is 1.49; in test [2], -0.106; in test [3], 0.0065; in test [5], 1.2; in test [6], 1.3; in test [7], 1.14. For the same compound, the values for the composite z-score in test [8], in test [9] and in [10] were 1.34, 0.873 and 0.141, respectively. Also, the z-score in test [4] is -0.0179 (inactive).

On to `Cc1c(NC(=O)/C(C#N)=C/C=C/c2ccccc2)c(=O)n(-c2ccccc2)n1C`, for which the composite z-score is 0.504 in test [1]; -0.0814 in test [2]; -0.366 in test [3]; -0.0134 in [5]; 0.234 in test [6]; 0.513 in [7]. Further, the composite z-score came out at 0.573 in [8], 0.425 in [9] and 0.772 in test [10]. In test [4], the z-score was 0.777 (inactive).

`CCCCCN1CC=CC23O[C@@H]4C=CCCOC(=O)C4[C@H]2C(=O)N(CCCO)[C@@H]3C1=O` (stereo not given in full): the composite z-score in [1] was 1.06; in test [2], -0.117; in [3], -0.141; in [5], -0.0549; in test [6], -0.452; in [7], -0.928. Also, the composite z-score in test [8] was -0.344; in [9] it was 0.0124; in test [10], -0.166. Further, the z-score in test [4] is -0.588 (inactive).

For `O=C1c2ccccc2[C@@]2(Cc3ccccc3N(Cc3ccccc3)C2=O)[C@H](c2ccc(CO)cc2)N1Cc1ccccc1C(F)(F)F`, the composite z-score in [1] is 1.1; in test [2], 0.0463; in test [3] it was 0.847; in test [5], -0.665; in test [6], -0.866; in test [7], -1.09. The composite z-score in test [8] is -0.71; in test [9], -1.38; in [10], 0.581. Moreover, in test [4], the z-score was 0.0517 (inactive).

Take `CC(C)NC(=O)[C@@]1(c2ccc([N+](=O)[O-])cc2)CC(=O)N(C(C)C)[C@@H]1c1ccc(CO)cc1`: the composite z-score in test [1] was -0.277; in test [2], -0.247; in [3], 1.07; in test [5], -0.907; in test [6], -0.153; in test [7] it was -0.761. Besides, the composite z-score in test [8] is -0.867; in test [9], -1.56; in test [10] it was -1.45. Further, the z-score in test [4] was -0.64 (inactive).

As to `CC(C)CNC(=O)[C@@]1(C)c2ccccc2C(=O)N(C(C)C)[C@H]1c1ccc(CO)cc1`, the composite z-score in test [1] is 1.09; in [2], 0.0084; in test [3] it was 0.567; in test [5], -1.42; in test [6], -1.29; in test [7] it was -0.741. Moreover, the composite z-score is -0.542 in test [8], -0.854 in [9] and 1.26 in [10]. The z-score in [4] was -0.0251 (inactive).

Regarding `CCCNC(=O)[C@@]1(c2ccc([N+](=O)[O-])cc2)CC(=O)N(CC23CC4CC(CC(C4)C2)C3)[C@@H]1c1ccc(CO)cc1I`, the composite z-score in test [1] was 0.441; in [2], 0.563; in [3], 0.195; in test [5] it was 0.193; in test [6] it was 0.588; in [7] it was 0.27. In addition, the results for the composite z-score in [8], in [9] and in test [10] were 0.236, 0.0305 and 0.655, respectively. Further, the z-score in test [4] is 1.58 (inactive).

Consider `O=C1OCC=C[C@H]2OC34C=CCN(Cc5ccccc5)C(=O)[C@H]3N(CCCO)C(=O)[C@@H]4[C@@H]12` (stereo not given in full), for which the composite z-score in [1] was 0.995; in [2], 1.16; in [3] it was 0.907; in test [5] it was 0.0676; in test [6], 0.301; in test [7] it was -0.692. The results for the composite z-score in test [8], in test [9] and in test [10] were 0.37, -0.896 and 1.22, respectively. Moreover, the z-score in test [4] was -0.589 (inactive).

Regarding `CCCCCCCCCCC(O)C1C=CC2C(=O)N(c3ccccc3)C(=O)C2N1Nc1ccc([N+](=O)[O-])cc1` (stereo not given), the composite z-score in [1] is 1.34; in test [2], -0.101; in test [3], 0.584; in test [5], 0.668; in test [6], 1.29; in test [7], 0.352. Besides, the composite z-score in test [8] was 1.01; in test [9] it was 0.0052; in test [10], 0.559. In [4], the z-score was 0.823 (inactive).

As for `COC(=O)c1nc2oc1CC[C@@H](CO)NC(=O)N(C)Cc1cn(nn1)C[C@H](Cc1ccccc1)NC2=O`, the composite z-score in test [1] was 0.68; in test [2], -0.268; in [3], 0.269; in test [5] it was 0.133; in test [6] it was -0.587; in [7], -0.647. Also, the composite z-score is -0.221 in [8], -0.4 in test [9] and 0.697 in test [10]. Also, in test [4], the z-score is -0.275 (inactive).

Turning to `C=CCN1C(=O)[C@@]2(O[C@@H](CCO)[C@H]([Si](C)(C)c3ccc(OC)cc3)[C@H]2C)c2cc(NC(C)=O)ccc21`, the composite z-score in test [1] was 0.463; in test [2] it was -0.155; in [3], -0.255; in test [5], 1.08; in test [6], 1.16; in test [7], 0.363. For the same compound, the composite z-score came out at 1.44 in test [8], 1.29 in test [9] and 0.314 in [10]. Besides, in test [4], the z-score is -1.17 (inactive).
